# Source: PubChem BioAssay (National Center for Advancing Translational Sciences (NCATS))
# In the library only some 7.2% were active in any assay of this set; here they are far more common.
# FLuc inh: blocks purified firefly luciferase enzyme activity | purified P. pyralis luciferase, luminescence, biochemical | AID 1347043 | 76,000 compounds, 2.5% hits | Potency, µM (top dose mostly 115 µM), usual class: inhibitors; further: nearly all actives have a fitted effect of over 65% in size
#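 Purified 10nM P. pyralis luciferase with 10uM D-luciferin and 10uM ATP in 50mM Tris acetate pH 7.5, 10mM Mg acetate, 0.01% Tween-20, 0.05% BSA. qHTS titration; luminescence read by CCD imager.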
# HEK293 viab: reduces viability of HEK-293 SNCA reporter cells; HEK-293-SNCA-luc viability, GF-AFC fluorescence, 24 h; Potency, µM (titrated, usually from 57.1 µM), for inactives: at the top dose activity change, negative = cytotoxicity, most hits filed as cytotoxic; 150,000 compounds, 0.12% hits; AID 1671193;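 further: 0% = DMSO-treated cells and -100% = medium-only wells without cells; nearly all actives have a fitted effect of over 30% in size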
#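 Cytotoxicity counterscreen: after 24 h compound treatment of genome-edited SNCA-luciferase HEK-293 cells, live-cell protease substrate GF-AFC read by fluorescence after 30 min; activity scaled between DMSO (0%) and medium-only (-100%), curves Hill-fitted.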
# NPR1 antag: blocks ANP-stimulated signaling of human Npr1 receptor; P16066; HEK293 hNpr1 GloSensor cGMP, ANP-stimulated luminescence; Potency, µM (series often up to 46.3 µM), for inactives: top-dose activity change, negative = inhibition, most hits filed as inhibitors; 76,000 compounds, 1.6% hits; AID 1347048; calls by dose curve; further: nearly all actives have a fitted effect of over 60% in size
# Target sequence (P16066 whole entry, looked up): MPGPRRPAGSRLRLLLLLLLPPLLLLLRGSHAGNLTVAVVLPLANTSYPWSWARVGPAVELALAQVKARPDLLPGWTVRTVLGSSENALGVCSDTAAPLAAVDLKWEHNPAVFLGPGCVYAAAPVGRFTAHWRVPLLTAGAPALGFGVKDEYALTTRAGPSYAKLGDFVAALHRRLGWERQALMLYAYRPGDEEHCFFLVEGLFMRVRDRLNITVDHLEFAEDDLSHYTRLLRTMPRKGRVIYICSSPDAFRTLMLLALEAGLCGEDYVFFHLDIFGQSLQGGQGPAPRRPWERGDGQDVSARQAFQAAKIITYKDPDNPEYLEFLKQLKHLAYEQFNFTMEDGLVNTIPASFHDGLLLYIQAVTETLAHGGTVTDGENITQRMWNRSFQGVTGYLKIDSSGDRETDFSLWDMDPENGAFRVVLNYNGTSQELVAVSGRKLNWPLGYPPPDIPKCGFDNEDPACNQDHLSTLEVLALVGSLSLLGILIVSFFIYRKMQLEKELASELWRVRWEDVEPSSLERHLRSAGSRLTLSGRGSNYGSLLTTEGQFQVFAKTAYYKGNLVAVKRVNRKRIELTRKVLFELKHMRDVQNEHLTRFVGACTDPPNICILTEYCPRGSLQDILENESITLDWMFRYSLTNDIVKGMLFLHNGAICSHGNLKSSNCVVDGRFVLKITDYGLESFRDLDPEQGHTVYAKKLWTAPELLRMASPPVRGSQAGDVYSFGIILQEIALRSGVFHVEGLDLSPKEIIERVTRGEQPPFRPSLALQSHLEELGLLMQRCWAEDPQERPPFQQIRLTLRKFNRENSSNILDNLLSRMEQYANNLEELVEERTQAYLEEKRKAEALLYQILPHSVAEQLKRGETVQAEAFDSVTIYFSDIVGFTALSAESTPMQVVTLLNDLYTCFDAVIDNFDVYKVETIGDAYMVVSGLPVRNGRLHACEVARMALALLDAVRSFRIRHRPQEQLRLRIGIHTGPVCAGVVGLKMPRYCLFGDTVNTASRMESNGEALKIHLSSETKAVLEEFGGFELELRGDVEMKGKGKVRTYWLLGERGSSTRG
#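 HEK293 cells stably expressing human Npr1 and cGMP GloSensor pGS-40F, loaded 2 h with 2% GloSensor reagent, given compound 30 min at room temperature. Luminescence read before and 20 min after 0.1 nM hNppA.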
# SNCA expr inhib: reduces expression of the alpha-synuclein gene; HEK-293 SNCA-luciferase knock-in, luminescence, 24 h; AID 1671194; Potency, µM (top dose mostly 57.2 µM), for inactives: top-dose activity change, negative = inhibition, hits mostly inhibitors; 140,000 compounds, 0.17% hits;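 further: plate controls were DMSO cells for no effect and cell-free wells for full effect; nearly all actives have a fitted effect of over 45% in size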
# 3T3 cytotox: NIH 3T3 cell cytotoxicity | Potency, µM (top dose mostly 96.7 µM), for the others: at the highest dose activity change, negative = cytotoxicity, usual class: inhibitors | NIH 3T3 viability, CellTiter-Glo ATP luminescence, 48-72 h | 94,000 compounds, 4.3% hits | AID 1345082; further: nearly all actives have a fitted effect of over 55% in size
#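 Luminescent ATP readout (CellTiter-Glo, 10 min RT) after 48 or 72 hr compound exposure of NIH 3T3 cells seeded at 400 cells/well in 1536-well format; quantitative HTS.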
# HEK cytotox: kills HEK 293 cells | 94,000 compounds, 6.6% hits | HEK 293 viability, ATP luminescence (CellTiter-Glo), 48-72 h | Potency, µM (titrated, usually from 115 µM), for the others: top-dose activity change, negative = cytotoxicity, actives largely listed as inhibitors; further: nearly all actives have a fitted effect of over 60% in size
#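 Luminescence from cellular ATP, measured with CellTiter-Glo, indicates HEK 293 viability. Cells plated at 250 cells/well are treated with compound for 48 or 72 hr at 37 degree Celsius before reagent addition.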
# * marks the source's active call; other numbers are inactive results; i = inactive; ? = inconclusive; . = no result given; [ ] = dose if it differs, or a comment. Unless noted, the call rests on the fitted dose curve; in most records, active means well fitted curve in the direction sought with a large enough effect; inconclusive means small, poorly fitted or top-dose-only effect, or another doubt; inactive means no such curve, though single readings can be large; an effect the other way counts as inactive or inconclusive. Unless noted, on the % scale 0 is the no-effect control and ±100 the full control effect; potency means the concentration at half of the fitted maximal effect.
SMILES,FLuc inh,HEK293 viab,NPR1 antag,SNCA expr inhib,3T3 cytotox,HEK cytotox
O=c1cc(N2CCOCC2)oc2c(N3CCOCC3)nccc12,i,-14%[87.6 µM],6%[70.6 µM],30%[87.6 µM],40µM*,?
COCc1nncn1C1CCN(C(=O)c2ccc(F)cc2F)CC1,i,7%,-1%,1%,i,6%
Cc1cc(C)n(CCC(=O)NCC2CCN(c3cc(-c4ccc(Cl)cc4)[nH]n3)CC2)n1,i,-4%,-20%,-12%,32µM*,35µM*
CN1C[C@@H](NC(=O)Nc2ccc(F)cc2F)C[C@H]1c1nc(-c2ccccc2)no1,i,-17%[87.6 µM],?,-10%[87.6 µM],-23%[174 µM],63µM*
O=C(NCc1ccc(F)cc1)C1CCCN1C(=O)c1cccc(-c2ccccn2)c1 (configuration not stated),.,-4%,.,17%,-21%,-24%
O=C(c1cc(CN2CCOCC2)on1)N1CCC2(CC1)NCCc1c2[nH]c2ccccc12,i,-1%[12.5 µM],8%,10%,-25%,32µM*
O=C(NCc1ccc(F)cc1)c1ccc2nnc(Cc3ccc(Cl)cc3)n2c1,.,1%,.,3%,?,40µM*
OCCC1CN(Cc2nc3ccccc3s2)CCN1Cc1ccc(F)c(F)c1 (configuration not stated),i,0%,-30%,-22%,-23%,79µM*
O=c1cc(N2CCOCC2)oc2c(-c3ccc(F)cc3)nccc12,i,-3%[87.6 µM],2%[70.6 µM],-13%[87.6 µM],32µM*,?
O=C(c1ccccc1F)N1CCN(c2cc(-c3ccc(F)cc3)[nH]n2)CC1,i,11%,?,-3%,?,?
C=CCN1CCc2ccccc2N(CC(O)COc2ccc(OC)cc2)CCC1=O (configuration not stated),.,6%[23.9 µM],.,16%[25.6 µM],?,-21%[57.5 µM]
CN(CC(=O)N1CCNCC(C(=O)O)C1)Cc1ccncc1 (configuration not stated),i,-5%,2%,-13%,-14%,-13%
COc1cccc(-c2nc3cc4c(cc3cc2CN2CCSCC2)OCO4)c1OC,i,?,0%,-6%,?,22µM*
NC(=O)COc1ccc(C(=O)N[C@@H]2CN(Cc3ccccn3)CCC[C@H]2O)cc1,i,-1%[87.6 µM],4%[70.6 µM],-28%[87.6 µM],?,?
CNC(=O)c1ccc(Nc2ncc(C(F)(F)F)c(NCc3nccnc3N(C)S(C)(=O)=O)n2)cc1,.,?,.,21µM*,.,.
Cc1noc2c(N3CCOCC3)cc(-c3cccnc3)nc12,i,0%[87.6 µM],10%[70.6 µM],4%[87.6 µM],?,-19%[172 µM]
Cc1nn2c(c1-c1ccccc1OCc1ccccc1)N(C(=O)CN1CCOCC1)CCC2,i,-12%,-19%,-8%,?,-5%
N#Cc1cccnc1-c1ccc(C(=O)N2CCC(NC(=O)c3ccc(F)cc3)CC2)cc1,.,-9%[12.5 µM],.,?,?,?
N#CC1CCN(C(=O)CNC(=O)c2cccc(-c3ccsc3)c2)CC1,.,6%[12.5 µM],.,10%,-14%,?
NC(=O)C1CCN(C(=O)C[C@@H]2CCNC[C@@H]2Cc2cc(COc3ccccc3)on2)CC1,i,-1%,-2%,4%,i,i
COCCCn1c(C)cnc1CC1CCN(S(=O)(=O)c2cccs2)CC1,.,3%,.,-7%,-31%,3%
Clc1cccc(-n2ncc3c(NC4CCCCCC4)ncnc32)c1,.,-27%,.,-88%,.,.
CCc1nc(CC)n2ccn(Cc3ccc(OC)cc3)c(=O)c12,i,1%,2%,20%,?,?
